# ChEMBL document CHEMBL3988442, “University of Dundee, Small-Polar-MMV Screening Library” (2021)
# For part of these data: Entries with a potency or affinity are not part of this list.
# Legend:
# [1] = target: T1, Methionyl-tRNA synthetase, putative (Leishmania donovani (strain BPK282A1)) (UniProt E9BF75); experiment: Leishmania donovani Methionine tRNA synthetase (LdMetRS):v7. Dose response assay; assay type: functional; parameters: conc 80 nM, time 150 minutes
# T1 sequence (whole entry): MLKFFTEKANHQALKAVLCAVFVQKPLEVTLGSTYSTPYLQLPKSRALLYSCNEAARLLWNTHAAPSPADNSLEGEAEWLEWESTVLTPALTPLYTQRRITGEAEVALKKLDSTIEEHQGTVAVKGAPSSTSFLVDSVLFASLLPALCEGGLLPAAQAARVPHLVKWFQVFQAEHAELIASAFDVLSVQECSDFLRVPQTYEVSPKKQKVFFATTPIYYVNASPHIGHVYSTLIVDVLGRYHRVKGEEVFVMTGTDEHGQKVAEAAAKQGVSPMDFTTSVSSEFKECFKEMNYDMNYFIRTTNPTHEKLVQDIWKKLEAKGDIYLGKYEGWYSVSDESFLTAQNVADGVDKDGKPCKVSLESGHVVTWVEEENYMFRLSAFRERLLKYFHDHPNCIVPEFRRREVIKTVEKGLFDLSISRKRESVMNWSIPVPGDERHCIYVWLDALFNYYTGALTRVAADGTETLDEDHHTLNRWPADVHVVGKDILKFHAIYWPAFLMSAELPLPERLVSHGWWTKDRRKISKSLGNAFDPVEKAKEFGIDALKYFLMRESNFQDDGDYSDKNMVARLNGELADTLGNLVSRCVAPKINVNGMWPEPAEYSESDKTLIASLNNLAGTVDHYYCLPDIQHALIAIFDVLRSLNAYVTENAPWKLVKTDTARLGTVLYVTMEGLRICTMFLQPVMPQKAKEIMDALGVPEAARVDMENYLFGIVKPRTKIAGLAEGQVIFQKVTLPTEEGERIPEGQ
# [2] = target: Protein translocase subunit SecA (Escherichia coli (strain K12)) (UniProt P10408); experiment: Assay to Identify E. coli SecA ATPase Inhibitors; assay type: functional; parameters: scale not given: direction of the effect not stated beside the values; conditions: 30 µM
# Protein translocase subunit SecA (Escherichia coli (strain K12)), sequence (P10408 whole entry): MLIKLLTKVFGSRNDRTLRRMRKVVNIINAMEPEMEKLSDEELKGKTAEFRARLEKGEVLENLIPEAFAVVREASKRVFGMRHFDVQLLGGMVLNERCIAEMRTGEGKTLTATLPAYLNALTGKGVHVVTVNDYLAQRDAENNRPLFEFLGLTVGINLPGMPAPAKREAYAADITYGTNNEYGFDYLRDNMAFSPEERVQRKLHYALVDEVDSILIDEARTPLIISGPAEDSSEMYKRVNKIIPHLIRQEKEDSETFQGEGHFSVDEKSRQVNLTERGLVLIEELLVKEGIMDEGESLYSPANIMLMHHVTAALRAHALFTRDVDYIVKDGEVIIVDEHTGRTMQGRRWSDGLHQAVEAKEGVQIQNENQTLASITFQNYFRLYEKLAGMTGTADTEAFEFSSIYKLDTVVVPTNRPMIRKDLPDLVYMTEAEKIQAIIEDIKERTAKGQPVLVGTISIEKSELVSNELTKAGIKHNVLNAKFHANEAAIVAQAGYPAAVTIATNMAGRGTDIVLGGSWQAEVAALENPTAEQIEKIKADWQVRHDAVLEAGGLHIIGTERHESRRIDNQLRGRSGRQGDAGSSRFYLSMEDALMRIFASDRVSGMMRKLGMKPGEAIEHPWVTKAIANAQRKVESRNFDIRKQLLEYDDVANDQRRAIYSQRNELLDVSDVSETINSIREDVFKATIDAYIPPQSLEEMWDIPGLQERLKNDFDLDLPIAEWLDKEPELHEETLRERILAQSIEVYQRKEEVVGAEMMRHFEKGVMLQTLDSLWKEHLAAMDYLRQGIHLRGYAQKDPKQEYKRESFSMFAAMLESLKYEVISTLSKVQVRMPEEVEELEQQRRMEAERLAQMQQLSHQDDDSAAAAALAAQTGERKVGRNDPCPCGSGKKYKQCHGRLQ
# [3] = target: T2, Ubiquitin-activating enzyme e1, putative (Leishmania donovani (strain BPK282A1)) (UniProt E9BSI1); experiment: Leishmania donovani Ubiquitin Activating Enzyme (LdE1); assay type: functional; parameters: scale not given: direction of the effect not stated beside the values; conditions: 30 µM
# T2 sequence (whole entry): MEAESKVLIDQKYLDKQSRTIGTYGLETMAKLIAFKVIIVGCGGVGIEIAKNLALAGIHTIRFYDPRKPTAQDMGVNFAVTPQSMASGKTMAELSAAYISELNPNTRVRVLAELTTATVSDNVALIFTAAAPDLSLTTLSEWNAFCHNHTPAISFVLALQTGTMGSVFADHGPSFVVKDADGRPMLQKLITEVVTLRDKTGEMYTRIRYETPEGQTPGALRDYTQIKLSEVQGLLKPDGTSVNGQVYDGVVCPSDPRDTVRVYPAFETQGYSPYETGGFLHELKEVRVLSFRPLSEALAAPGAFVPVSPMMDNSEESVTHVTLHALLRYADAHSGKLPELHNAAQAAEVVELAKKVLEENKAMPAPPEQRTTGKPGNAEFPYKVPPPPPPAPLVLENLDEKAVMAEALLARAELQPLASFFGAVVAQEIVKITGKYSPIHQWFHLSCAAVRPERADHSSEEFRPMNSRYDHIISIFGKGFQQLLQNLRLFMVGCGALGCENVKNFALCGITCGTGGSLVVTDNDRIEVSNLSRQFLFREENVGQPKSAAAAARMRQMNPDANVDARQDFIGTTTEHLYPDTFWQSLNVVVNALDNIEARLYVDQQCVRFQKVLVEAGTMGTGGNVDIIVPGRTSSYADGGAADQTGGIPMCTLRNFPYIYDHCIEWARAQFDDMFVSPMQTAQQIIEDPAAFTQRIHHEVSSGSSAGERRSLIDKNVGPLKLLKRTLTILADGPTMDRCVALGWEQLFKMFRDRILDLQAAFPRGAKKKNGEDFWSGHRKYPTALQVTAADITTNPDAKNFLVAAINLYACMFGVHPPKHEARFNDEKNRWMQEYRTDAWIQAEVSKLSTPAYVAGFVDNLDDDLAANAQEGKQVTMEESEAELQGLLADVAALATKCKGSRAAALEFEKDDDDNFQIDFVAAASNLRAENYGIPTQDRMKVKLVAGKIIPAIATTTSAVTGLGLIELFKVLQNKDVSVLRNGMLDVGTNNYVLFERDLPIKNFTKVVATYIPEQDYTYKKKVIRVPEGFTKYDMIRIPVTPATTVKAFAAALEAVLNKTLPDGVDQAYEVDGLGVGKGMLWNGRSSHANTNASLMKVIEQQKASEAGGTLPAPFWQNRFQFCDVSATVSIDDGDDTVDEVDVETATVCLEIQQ
# [4] = target: AMP-activated protein kinase, AMPK (Homo sapiens) (UniProt P54646+O43741+P54619+Q9UGJ0+Q9Y478+Q13131+Q9UGI9); experiment: AMP-dependent Kinase enzyme assay. An in vitro enzyme assay that detects ADP turnover that is directly proportional to AMPK activity. This uses naive AMPK that is activated during the assay with MK-8722; assay type: functional; parameters: scale not given: direction of the effect not stated beside the values; conditions: 30 µM
# [5] = target: Sialic acid-binding Ig-like lectin 9 (Homo sapiens) (UniProt Q9Y336); experiment: Hs-Siglec9 ALPHAscreen SOP 20170721; parameters: scale not given: direction of the effect not stated beside the values; conditions: 10 µM
# Sialic acid-binding Ig-like lectin 9 (Homo sapiens), sequence (Q9Y336 whole entry): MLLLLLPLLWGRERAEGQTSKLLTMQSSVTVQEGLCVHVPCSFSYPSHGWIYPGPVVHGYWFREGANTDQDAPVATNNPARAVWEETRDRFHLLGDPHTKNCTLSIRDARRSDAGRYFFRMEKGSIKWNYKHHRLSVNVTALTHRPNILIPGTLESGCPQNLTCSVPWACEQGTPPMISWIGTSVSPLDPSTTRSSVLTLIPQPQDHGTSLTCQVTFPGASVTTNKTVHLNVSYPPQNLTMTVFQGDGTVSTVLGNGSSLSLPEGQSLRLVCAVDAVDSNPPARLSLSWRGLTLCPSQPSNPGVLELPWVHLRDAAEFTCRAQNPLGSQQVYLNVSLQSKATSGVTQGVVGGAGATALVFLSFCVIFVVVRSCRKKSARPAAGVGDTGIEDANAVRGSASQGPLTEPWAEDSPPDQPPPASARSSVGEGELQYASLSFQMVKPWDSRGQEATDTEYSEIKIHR
# Trypanosoma cruzi = experiment: Trypanosoma cruzi phosphomannomutase and mannose-1-phosphate guanylyltransferase assay; assay type: functional; parameters: scale not given: direction of the effect not stated beside the values; conditions: 10 µM
# [6] = target: T3, Arginase-2, mitochondrial (Homo sapiens) (UniProt P78540); experiment: in vitro enzyme assay to detect the production of urea directly proportional to the activity of Arginase II; assay type: functional; parameters: scale not given: in the data most compounds retested in dose-response had high values; conditions: 33.3 µM
# T3 sequence (whole entry): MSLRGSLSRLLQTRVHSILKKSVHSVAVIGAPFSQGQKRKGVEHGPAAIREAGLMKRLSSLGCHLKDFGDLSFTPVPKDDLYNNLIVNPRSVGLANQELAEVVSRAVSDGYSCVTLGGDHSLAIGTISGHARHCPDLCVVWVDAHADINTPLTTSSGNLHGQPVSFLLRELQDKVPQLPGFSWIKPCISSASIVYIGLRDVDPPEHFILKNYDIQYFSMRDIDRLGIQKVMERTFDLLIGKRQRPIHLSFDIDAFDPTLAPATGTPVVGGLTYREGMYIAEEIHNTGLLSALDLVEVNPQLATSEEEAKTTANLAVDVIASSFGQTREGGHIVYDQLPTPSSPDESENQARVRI
# [7] = target: T4, Proteasome subunit beta (Trypanosoma cruzi) (UniProt O96673); experiment: Trypanosoma cruzi proteasome chymotrypsin-like activity (TcProtChymo) assay.; assay type: functional; parameters: scale not given: in the data most compounds retested in dose-response had high values; conditions: 9.37 µM
# T4 sequence (whole entry): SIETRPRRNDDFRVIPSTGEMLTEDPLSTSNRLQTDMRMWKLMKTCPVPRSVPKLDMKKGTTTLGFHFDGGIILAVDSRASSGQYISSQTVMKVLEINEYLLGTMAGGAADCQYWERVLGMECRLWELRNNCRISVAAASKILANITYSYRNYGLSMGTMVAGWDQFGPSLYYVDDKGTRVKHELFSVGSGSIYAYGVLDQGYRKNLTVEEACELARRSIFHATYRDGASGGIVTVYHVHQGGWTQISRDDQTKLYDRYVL
# Homo sapiens = organism: Homo sapiens; experiment: To identify inhibition of the IFN signalling (Jak-Stat) pathway via expression of an eGFP reporter gene under the control of an IFN-stimulated response element (ISRE) containing MxA promoter.; assay type: functional; parameters: scale not given: direction of the effect not stated beside the values; conditions: 30 µM
# [8] = target: T5, Tyrosyl-tRNA synthetase, putative (Trypanosoma cruzi (strain CL Brener)) (UniProt Q4DSP6); experiment: Trypanosoma cruzi tyrosyl tRNA synthetase (TcYRS) _High Tyrosine SOP; assay type: functional; parameters: scale not given: in the data most compounds retested in dose-response had high values; conditions: 30 µM
# T5 sequence (whole entry): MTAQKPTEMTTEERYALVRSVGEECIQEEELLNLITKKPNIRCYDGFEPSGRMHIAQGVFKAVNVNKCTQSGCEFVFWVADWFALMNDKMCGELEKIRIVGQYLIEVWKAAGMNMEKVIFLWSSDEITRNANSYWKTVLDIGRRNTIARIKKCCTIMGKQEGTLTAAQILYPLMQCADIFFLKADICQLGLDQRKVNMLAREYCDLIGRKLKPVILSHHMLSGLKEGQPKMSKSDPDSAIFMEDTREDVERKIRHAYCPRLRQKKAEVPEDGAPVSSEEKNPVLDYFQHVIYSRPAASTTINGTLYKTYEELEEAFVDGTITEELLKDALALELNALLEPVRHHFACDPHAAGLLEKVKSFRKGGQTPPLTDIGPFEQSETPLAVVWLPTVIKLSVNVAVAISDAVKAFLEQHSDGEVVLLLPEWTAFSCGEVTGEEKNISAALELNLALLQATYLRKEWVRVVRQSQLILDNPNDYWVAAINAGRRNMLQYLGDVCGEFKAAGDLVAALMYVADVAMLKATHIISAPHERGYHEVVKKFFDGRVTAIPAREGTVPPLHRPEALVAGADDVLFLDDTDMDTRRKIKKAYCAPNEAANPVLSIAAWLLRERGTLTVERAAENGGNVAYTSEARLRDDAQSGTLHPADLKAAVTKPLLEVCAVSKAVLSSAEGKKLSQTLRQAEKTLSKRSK
# [9] = target: T5, Tyrosyl-tRNA synthetase, putative (Trypanosoma cruzi (strain CL Brener)); experiment: Trypanosoma cruzi tyrosyl tRNA synthetase (TcYRS) SOP; assay type: functional; parameters: scale not given: direction of the effect not stated beside the values; conditions: 30 µM
# [10] = target: Chromo domain-containing protein 1 (Saccharomyces cerevisiae (strain ATCC 204508 / S288c) (Baker's yeast)) (UniProt P32657); experiment: ScCHD-1 Enzyme Inhibition Assay; assay type: functional; parameters: scale not given: in the data most compounds retested in dose-response had high values; conditions: 30 µM
# Chromo domain-containing protein 1 (Saccharomyces cerevisiae (strain ATCC 204508 / S288c) (Baker's yeast)), sequence (P32657 whole entry, the tested form may be a part): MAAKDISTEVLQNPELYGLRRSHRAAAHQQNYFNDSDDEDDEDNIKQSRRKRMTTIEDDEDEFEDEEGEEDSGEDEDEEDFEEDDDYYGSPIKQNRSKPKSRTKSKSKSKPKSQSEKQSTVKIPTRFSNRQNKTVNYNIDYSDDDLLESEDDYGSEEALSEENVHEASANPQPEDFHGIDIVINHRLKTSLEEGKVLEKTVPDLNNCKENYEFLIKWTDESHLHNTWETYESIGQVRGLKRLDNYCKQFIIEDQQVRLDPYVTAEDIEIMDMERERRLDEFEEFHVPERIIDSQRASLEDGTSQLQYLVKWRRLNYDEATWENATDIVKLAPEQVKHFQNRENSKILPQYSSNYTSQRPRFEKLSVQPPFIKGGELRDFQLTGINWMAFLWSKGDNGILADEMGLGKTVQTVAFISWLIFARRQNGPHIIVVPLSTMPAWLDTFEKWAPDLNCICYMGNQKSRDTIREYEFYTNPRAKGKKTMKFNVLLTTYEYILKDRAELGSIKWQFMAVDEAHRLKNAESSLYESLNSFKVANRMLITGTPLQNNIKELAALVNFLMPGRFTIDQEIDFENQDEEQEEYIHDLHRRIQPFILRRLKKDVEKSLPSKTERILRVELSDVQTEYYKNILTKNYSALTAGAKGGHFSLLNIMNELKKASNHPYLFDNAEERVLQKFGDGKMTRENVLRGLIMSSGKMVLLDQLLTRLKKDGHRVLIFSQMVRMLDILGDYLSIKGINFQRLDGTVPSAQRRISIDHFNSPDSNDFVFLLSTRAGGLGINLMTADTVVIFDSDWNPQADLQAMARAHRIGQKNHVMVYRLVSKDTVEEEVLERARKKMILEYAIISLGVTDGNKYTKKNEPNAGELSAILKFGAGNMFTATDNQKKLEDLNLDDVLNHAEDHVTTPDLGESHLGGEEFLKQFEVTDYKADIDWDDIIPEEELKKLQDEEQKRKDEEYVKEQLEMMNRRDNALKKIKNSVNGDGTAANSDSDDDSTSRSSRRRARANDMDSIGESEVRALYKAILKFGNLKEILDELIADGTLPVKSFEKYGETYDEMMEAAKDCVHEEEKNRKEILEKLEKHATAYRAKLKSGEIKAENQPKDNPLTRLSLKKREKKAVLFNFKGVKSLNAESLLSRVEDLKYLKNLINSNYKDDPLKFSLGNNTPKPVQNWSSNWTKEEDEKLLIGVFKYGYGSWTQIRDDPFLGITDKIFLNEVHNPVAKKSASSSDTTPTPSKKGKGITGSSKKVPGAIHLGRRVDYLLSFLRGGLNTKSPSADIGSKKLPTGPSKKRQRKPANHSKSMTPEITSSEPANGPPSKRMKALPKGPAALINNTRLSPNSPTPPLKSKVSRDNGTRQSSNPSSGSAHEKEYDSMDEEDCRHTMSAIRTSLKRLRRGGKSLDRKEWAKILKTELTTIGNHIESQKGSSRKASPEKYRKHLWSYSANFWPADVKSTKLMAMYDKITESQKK
smiles,measurement,setting,value
Cn1cccc1C1CCCCCN1C(=O)c1ccc(NC2CC2)nc1 (centres undefined),PXC50,"[1]; BOTTOM 0.111908338, HILLSLOPE 1.39754326, MAX_EFFECT 51.12651646, TOP 100.0",4.03
same,PXC50,"[1]; BOTTOM 4.752718183, HILLSLOPE 1.435645002, MAX_EFFECT 69.44444444, TOP 100.0",4.25
same,PXC50,"[1]; BOTTOM 4.940186034, HILLSLOPE 1.180279811, MAX_EFFECT 63.75838926, TOP 100.0",4.18
same,PXC50,[1]; MAX_EFFECT 37.16108453,< 4
same,PXC50,[1]; MAX_EFFECT 39.73128599,< 4
FC1(F)CCN(Cc2cccnc2)CC12CCN(c1ccccc1)C2 (centres undefined),PXC50,"[1]; BOTTOM -4.019199092, HILLSLOPE 0.87851595, MAX_EFFECT 63.88888889, TOP 104.3685566",4.25
same,PXC50,"[1]; BOTTOM -4.110370477, HILLSLOPE 0.854311737, MAX_EFFECT 59.79202773, TOP 100.0",4.27
same,PXC50,"[1]; BOTTOM -6.339797733, HILLSLOPE 0.853335904, MAX_EFFECT 59.06040268, TOP 100.0",4.22
same,PXC50,[1]; MAX_EFFECT 7.101727447,< 4
same,PXC50,[1]; MAX_EFFECT 13.23763955,< 4
Cc1cc(C)n(CCCn2cncc2-c2ccc3c(c2)CC(C)N3C)n1 (centres undefined),PXC50,"[1]; BOTTOM 4.401789899, HILLSLOPE 1.374668367, MAX_EFFECT 53.02013423, TOP 100.0",4.02
same,PXC50,"[1]; BOTTOM 5.049738187, HILLSLOPE 0.795238386, MAX_EFFECT 63.88888889, TOP 100.0",4.3
same,PXC50,"[1]; BOTTOM 6.889933183, HILLSLOPE 1.019311149, MAX_EFFECT 71.9237435, TOP 100.0",4.34
same,PXC50,[1]; MAX_EFFECT 6.666666667,< 4
same,PXC50,[1]; MAX_EFFECT 21.73913043,< 4
Cc1nnc(NCC2(c3ccccc3)CC2)c(C#N)c1C,PXC50,[1]; MAX_EFFECT 6.650831354,< 4
same,PXC50,[1]; MAX_EFFECT 11.79577465,< 4
same,Percent Effect,[2],-6.81%
same,Percent Effect,[3],0%
same,Percent Effect,[4],-11.8%
same,Percent Effect,[5],5.06%
same,Percent Effect,Trypanosoma cruzi,-3.09%
same,Percent Effect,[6],1.43%
same,Percent Effect,[7],8.1%
same,Percent Effect,Homo sapiens,13%
same,Percent Effect,[8],-0.529%
same,Percent Effect,[9],4.88%
same,Percent Effect,[10],-4.42%
FC1(F)CCN(Cc2ccccn2)CC12CCN(c1cccnc1)C2 (centres undefined),PXC50,[1]; MAX_EFFECT 3.800475059,< 4
same,PXC50,[1]; MAX_EFFECT 6.161971831,< 4
same,Percent Effect,[2],-7.19%
same,Percent Effect,[3],2.7%
same,Percent Effect,[4],114%
same,Percent Effect,[5],-3.38%
same,Percent Effect,Trypanosoma cruzi,-1.86%
same,Percent Effect,[6],2.87%
same,Percent Effect,[7],0.369%
same,Percent Effect,Homo sapiens,49.7%
same,Percent Effect,[8],-3.24%
same,Percent Effect,[9],-2.56%
same,Percent Effect,[10],-1.38%
FC1(F)CCN(Cc2ccncc2)CC12CCN(Cc1ccccn1)C2 (centres undefined),PXC50,[1]; MAX_EFFECT 4.275534442,< 4
same,PXC50,[1]; MAX_EFFECT 11.44366197,< 4
same,Percent Effect,[2],-7.03%
same,Percent Effect,[3],0%
same,Percent Effect,[4],-0.894%
same,Percent Effect,[5],2.49%
same,Percent Effect,Trypanosoma cruzi,-5.96%
same,Percent Effect,[6],0.319%
same,Percent Effect,[7],5.35%
same,Percent Effect,Homo sapiens,17.3%
same,Percent Effect,[8],-3.24%
same,Percent Effect,[9],-5.13%
same,Percent Effect,[10],-2.99%
